# Measured values: PubChem BioAssay (NCI)
# Compounds without any hit were thinned out: in the full panel of roughly 83,000, 20% have a hit.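 Results are percent growth after 48 hours of single-concentration exposure. 100 means growth as in untreated cells, lower positive values show inhibition; negative values down to -100 show cell death.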 A number with no mark means an inactive call. Active and inactive are the calls of the source.
# Tested on: BT-549 breast
# Test: NCI-60 one-dose screen, 48 h (100 = growth as untreated, 0 = no growth, -100 = all killed)
# Details: 10 µM unless noted
# Method: Growth inhibition of the BT-549 human tumor cell line is measured as a screen for anti-cancer activity. Cells are grown in 96 well plates and exposed to the test compound for 48 hours. Compounds are tested at a single concentration, which is 10^-5 M for most compounds. The reported endpoint is percent growth (GI% or GIPRCNT), where numbers from 0 - 100% represent growth inhibition, and numbers from -100% - 0 represent cell death. For example, a value of 40 represents 60% growth inhibition. A value of 0 means no net growth occurred over the course of the experiment. A value of -40 indicates 40% of cells at the beginning of the experiment died by the end of the experiment. A value of -100 means all cells are dead at the end of the experiment.
# NCI-60 Human Tumor Cell Lines Screen was performed using the standard one-dose NCI protocol, which is described in more detail at https://dtp.cancer.gov/discovery_development/nci-60/default.htm.
# Compounds with GIPRCNT values below 10 were considered active. Activity score was based on GIPRCNT using the following formula: […]
# Score is 0 for GIPRCNT values of 100 or above, 50 for GIPRCNT values of 0, and 100 for GIPRCNT values of -100.
row,Compound,growth
1,O=S(=O)(NCCNc1cc(-c2c(-c3cccc(O)c3)nc3sccn23)ccn1)c1ccc(C(F)(F)F)cc1,26.6%
2,O=C(/C=C/c1cccs1)c1ccc(Cl)nc1,101%
3,Cc1cc2c(O)c(-c3cccc(Cl)c3)c3sc(=O)oc3c2cc1C,58.8%
4,Cc1cc2c([nH]1)CSc1cc(S(=O)(=O)c3ccccc3)c(=O)[nH]c1-2,-12.2% [100 µM] (active)
5,CNC(=O)c1cc(Oc2ccc3c(c2)sc2nc(-c4cc(OC)c(OC)c(OC)c4)cn23)ccn1,24%
6,COc1ccc(/C=N/NC(=O)CCN2c3ccccc3Sc3ccccc32)cc1,84.8%
7,Cc1ccc(C2=Nc3c(N)ncnc3NC(c3ccc4c(c3)OCO4)C2)cc1 (stereo not given),61.4%
8,OCCCC1CCN(C(Cc2ccccc2)c2ccccc2)CC1 (stereo not given),79.8%
9,CC(=O)n1nc(C(=O)OC(C)C)c2cc(C)c(C)cc21,98.2%
10,Cc1nn(-c2ccccc2)c(Oc2ccccn2)c1-c1nc2ccccc2s1,95.4%
11,CC(C)(C)[Si](C)(C)O[C@H]1C(=O)C=CN2CC=C[C@@H]12,137% [100 µM]
12,COc1cc2c(c(OC)c1OC)CCC(c1cccc(C(=O)Nc3cccc(Br)c3)c1)O2 (stereo not given),80.8%
13,CCCCCCCCn1ccc2cc(NC(=O)CN3CCN(c4nc(C)cc(Cl)n4)CC3)ccc21,101%
14,CC1(c2ccccc2O)NN=C(/N=C/c2cccc([N+](=O)[O-])c2)N1C(Cc1c[nH]c2ccccc12)C(=O)O (stereo not given),97.5%
15,C=CCn1c(SCC(=O)Nc2ccc(C(=O)/C=C/c3ccc(Cl)cc3)cc2)nnc1-c1cc(-c2ccc(S(N)(=O)=O)cc2)nc2ccccc12,80.5%
16,O=C(CSc1nnc2n1S(=O)(=O)c1ccccc1N2c1ccccc1)Nc1nc2ccc(F)cc2s1,97.1%
17,C=CCn1c(SCC(=O)Nc2ccc(C(=O)/C=C/c3cc4cc(OC)ccc4nc3Cl)cc2)nnc1-c1ccc(Br)cc1,79.3%
18,CCOC(=O)C1=C(NC)OCC1=O,102%
19,COC(=O)c1c2c(c[n+]([O-])c1C)C(=O)C(NCc1ccccc1)=CC2=O,-88.7% (active)
20,CCOC(=O)c1cc(C(=O)c2cc(OC)c(OC)c(OC)c2)n2ccc(-c3ccncc3)cc12,90.6%

row,Compound,growth
1,CN1CCN(c2ccc(NC(=O)c3nc4ccc5[nH]ncc5c4c4c3CCCC4)cc2C(F)(F)F)CC1,90.6%
2,Fc1ccc(Nc2nc3nonc3nc2Nc2ccc(I)cc2)cc1,-6.04% (active)
3,N#Cc1nc(-c2ccccc2)oc1S(=O)(=O)N1CCOCC1,86.6%
4,Cc1nnc(-n2c(O)cc(=O)n(-c3ccccc3)c2=S)nc1/C=C/c1ccc(N(C)C)cc1,63.1%
5,CO[C@]12C=C/C(=C(/C(=O)OCc3cccnc3)C(=O)CCCCCCCC[C@@]3(OC)C=C/C(=C(/C(=O)OCc4cccnc4)C(=O)CCCCCCCC1)O3)O2,-24.7% (active)
6,Oc1c(Cl)cc(Cl)c2ccc(Cn3cc(-c4cc(C(F)(F)F)cc(C(F)(F)F)c4)nn3)nc12,66%
7,COc1ccc(C(=O)Nc2cccc(C3CC(=O)c4c(cc(OC)c(OC)c4OC)O3)c2)cc1 (stereo not given),34.7%
8,CCN(C(=O)N1CCN(c2cc3c(cc2F)c(=O)c(C(=O)O)cn3C2CC2)CC1)c1nc(-c2ccc(Cl)cc2)cs1,-8.09% (active)
9,COc1ccc(-c2nc(SCC(C)C)nc(N/N=C\c3ccc(F)cc3)c2C#N)cc1,89.9%
10,CCSc1nc(NC)c2cc(-c3ccc(C(F)(F)F)cc3)ccc2n1,94.4%
11,COc1cc(-n2cc(-c3cc(O)c(C/C=C(\C)CCC=C(C)C)c(O)c3)nn2)cc2c1O[C@]1(C)CC[C@@H](O)C(C)(C)[C@H]1C2,29%
12,CC(C)CCC[C@@H](C)[C@H]1CC[C@H]2[C@@H]3CC=C4C[C@@H](C(C(=O)O)C(=O)O)CC[C@]4(C)[C@H]3CC[C@]12C,-22.6% (active)
13,O=C1/C(=C/c2ccc(Cl)cc2)COc2ccc(O)c(O)c21,5.45% (active)
14,COC(=O)CNC(=O)[C@H](Cc1ccccc1)NCc1ccncc1,96.4%
15,CCN(CC)c1ccc(/C=C/C(=O)c2ccc(Nc3nc(Nc4ccccc4)nc(Nc4ccccc4)n3)cc2)cc1,52.1%
16,C=C1C(=O)O[C@H]2[C@H]1CC/C(COC(=O)CCSCCC(=O)OC/C1=C/CC[C@@]3(C)O[C@H]3[C@H]3OC(=O)C(=C)[C@@H]3CC1)=C\CC[C@@]1(C)O[C@@H]21,-9.47% (active)
17,Cc1ccc(-c2nc(/C=C3/C(=O)Nc4ccccc43)c3ccccn23)cc1,104%
18,CCOC(=O)C(=Cc1cccc(Cl)c1)C(=O)OCC,42.6%
19,Cc1ccccc1NC(=O)c1sc2nc(C)c(C(=O)/C=C/c3ccccc3)cc2c1N,21.5%
20,Fc1cc2c(cc1Cl)N(c1ncnc3ccc(-c4cnc5[nH]ncc5c4)cc13)CC2,62.8%
